GLA spleen mod: inhibitors or activators of human alpha-galactosidase in spleen homogenate; Potency, µM (series often up to 80 µM), for the others: at the highest dose activity change, negative = inhibition, usual class: inhibitors; P06280; human spleen homogenate, 4MU-alpha-Gal fluorescence, 40 min; actives 0.008% (n = 240,000);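 also: potency is read from the fitted curve at half-maximal effect; 0% = enzyme with vehicle and -100% = no enzyme basal signal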
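Inhibition or activation of alpha-galactosidase in human spleen homogenate is scored by 4-MU fluorescence after 40 min at 37C, pH 5.0, with 1 mM substrate. AC50s come from concentration-response fitted to the Hill equation.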
GLA inh pH 4.5: alpha-galactosidase A (human) inhibition, pH 4.5; P06280; purified enzyme, 4-MU-alpha-Gal fluorescence, pH 4.5; activity change, negative = inhibition, % at 105 µM; 230,000 tested, under 10 active; AID 1467;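 also: 0% = full activity with enzyme and -100% = basal without enzyme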
Target sequence (P06280 whole entry, looked up): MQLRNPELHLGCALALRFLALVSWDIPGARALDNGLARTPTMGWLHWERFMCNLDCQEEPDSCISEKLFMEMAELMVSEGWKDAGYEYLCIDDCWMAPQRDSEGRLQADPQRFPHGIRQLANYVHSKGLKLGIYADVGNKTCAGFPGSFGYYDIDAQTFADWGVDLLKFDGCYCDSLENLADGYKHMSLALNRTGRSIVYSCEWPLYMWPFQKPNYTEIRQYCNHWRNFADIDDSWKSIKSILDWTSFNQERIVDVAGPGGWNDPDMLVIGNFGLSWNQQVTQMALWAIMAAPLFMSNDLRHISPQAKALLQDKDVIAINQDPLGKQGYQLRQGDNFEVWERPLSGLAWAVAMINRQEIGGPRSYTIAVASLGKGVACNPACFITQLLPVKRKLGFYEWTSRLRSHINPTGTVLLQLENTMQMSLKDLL
GAA inhib: inhibitors of human lysosomal alpha-glucosidase; P10253; purified human GAA, 4-MU-alpha-glucoside fluorescence; Potency, µM (series often up to 76.9 µM), for inactives: at the top dose activity change, negative = inhibition, hits mostly inhibitors; actives 0.005% (n = 200,000); AID 1466;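 also: potency is read from the fitted curve at half-maximal effect; plate controls were uninhibited enzyme wells for no effect and no-enzyme background for full effect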
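Fluorescence at Ex 365/Em 440 nm from 4-methylumbelliferone reported enzyme activity after 20 min at room temperature. Reactions used 4 nM enzyme and 400 uM substrate at pH 5.0; curves fitted with the Hill equation.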
GAA spleen mod: inhibits or activates alpha-glucosidase in human spleen homogenate; P10253; human spleen homogenate, 4-MU-alpha-glucoside fluorescence; Potency, µM (highest dose often 79.9 µM), for inactives: at the top dose activity change, negative = inhibition, hits mostly inhibitors; actives 0.006% (n = 240,000); AID 2112;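 also: potency is read from the fitted curve at half-maximal effect; 0% = enzyme with vehicle and -100% = no enzyme basal signal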
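Human spleen homogenate (1 ug) with 4-methylumbelliferyl-alpha-D-glucopyranoside (1 mM final) in 50 mM citrate/phosphate pH 5.0, 0.01% Tween-20; 40 min at 37 C. Stopped at pH 10; 4-MU fluorescence Ex 365/Em 440 nm; AC50 by Hill fit.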
GAA glycogen mod: GAA glycogen-cleavage inhibition or activation | recombinant GAA, glycogen substrate, Amplex Red glucose oxidase fluorescence | actives 0.38% (n = 300,000) | Potency, µM (top dose mostly 76.4 µM), without a hit: at the highest dose activity change, negative = inhibition, usual class: inhibitors | P10253;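 also: potency is read from the fitted curve at half-maximal effect; 0% = full enzyme reaction and -100% = no-enzyme basal signal; the screen sought inhibitors and activators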
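Natural-substrate format: glycogen cleavage by 4 nM human enzyme, glucose read by Amplex Red coupling (Ex 573, Em 610 nm). Normalized to enzyme and no-enzyme controls.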
Starred values were filed as active, the others as inactive; u = inconclusive; x = no result shown; [ ] = dose if it differs, or a comment. Only some compounds are listed: those with a hit (about 0.4% of all), similar ones and a draw of the others. Calls follow the shape of the dose curve; as a rule, active = well fitted curve in the direction sought with a large enough effect; inconclusive = small, poorly fitted or top-dose-only effect, or another doubt; inactive = no such curve, though single readings can be large; an effect the other way counts as inactive or inconclusive.

SMILES	GLA spleen mod	GLA inh pH 4.5	GAA inhib	GAA spleen mod	GAA glycogen mod
CC(=O)OCC1OC(C#Cc2ccc(F)cc2F)C=CC1OC(C)=O (stereo not given)	-4%[17.5 µM]	x	x	-8%[17.4 µM]	x
O=C(N/N=C/c1ccc(O)c(O)c1)N/N=C/c1ccc(O)c(O)c1	x	x	x	x	1.4µM*
Cc1nonc1C(=O)N/N=C/c1ccc(O)c(O)c1	0%	5	0%	-6%	7.9µM*
O=C1Cc2cc(S(=O)(=O)N3CCN(c4cccc(C(F)(F)F)c4)CC3)ccc2N1	x	x	x	x	9.5µM*
OC1OC[C@H](O)[C@@H](O)[C@@H]1O (stereo not given in full)	-4%	x	x	-15%	x
Cc1ccc(NC(=O)c2[nH]cnc2C(=O)NN)cc1	-2%	5	u	-5%	20µM*
COc1cc(/C=N/NC(=O)C2(O)c3ccccc3-c3ccccc32)ccc1O	-5%	-10	-3%	-3%	u
COC(=O)c1[nH]c2ccccc2c1NC(=O)Oc1ccccc1	0%	-3	-1%[15.4 µM]	-1%	-17%
CCOC(=O)NC1(NC2CCCCC2)Oc2ccccc2O1	3%	5	3%	3%	8.9µM*
Cc1cccc(NC(=S)NNC(=S)NCc2ccccc2)c1	-5%	-6	-7%	-1%	7.9µM*
COC(=O)C1=C[C@@H](C(=O)OC)[C@@H]2C3=C(C(=O)[C@@]2(C)NC(=O)c2ccccc2)[C@H](C)[C@@H]2C(=O)N(c4ccccc4)C(=O)[C@@H]2[C@@H]3C1	3%	x	x	-1%	x
Cc1cccc2sc(NNC(=O)C3=COCCO3)nc12	1%	1	4%	0%	u
O=C(NNc1nc2cc3c(cc2s1)OCO3)c1ccc(F)cc1	9%	7	6%	4%	28µM*
COc1cc(C2c3sc(=O)[nH]c3SC3C(=O)N(c4ccc(C)cc4)C(=O)C32)ccc1O (stereo not given)	-4%	1	-9%	-1%	11µM*
COc1cc(C2Nc3cccc4cccc(c34)N2)ccc1O	x	x	x	x	3%[76.3 µM]
O=S(=O)(NCc1ccco1)c1ccc(S(=O)(=O)N2CCCC2)cc1	-18%	-6	u	3%	35µM*
C=C(C#N)C(=O)OCC	9%	x	x	3%	x
O=C(NCc1ccc(F)cc1)c1ccc(NC(=O)N2CC3CCCN3c3ccccc32)cc1 (stereo not given)	x	x	x	x	16µM*
CCOc1cc(CNc2ccccc2SC)ccc1O	6%	-5	-7%	6%	28µM*
O=C(NCc1ccccc1)C(c1ccncc1)N(C(=O)c1ccccn1)c1ccccc1 (stereo not given)	x	x	x	x	11µM*
CCc1nnc(N/N=C/c2ccc(N3CCC(C)CC3)c([N+](=O)[O-])c2)n1N	-6%	-7	2%	-15%	u
COc1ccc(NC(=S)N2CCCC(c3nc4ccc(C)cc4[nH]3)C2)c(OC)c1 (stereo not given)	9%	-16	-5%	1%	16µM*
CC[C@H](C)[C@H](NC(=O)[C@H](CC(=O)O)NC(=O)[C@H](CC(C)C)NC(=O)[C@H](Cc1cnc[nH]1)NC(=O)[C@H](C)NC(=O)[C@H](Cc1ccccc1)NC(=O)[C@H](Cc1ccc(O)cc1)NC(=O)[C@@H](NC(=O)[C@H](C)NC(=O)[C@H](CCC(=O)O)NC(=O)[C@H](CCCCN)NC(=O)[C@H](CC(=O)O)NC(=O)[C@H](CCSC)NC(=O)[C@H](CC(C)C)NC(C)=O)C(C)C)C(=O)N[C@H](C(=O)N[C@@H](Cc1c[nH]c2ccccc12)C(=O)O)[C@@H](C)CC	-2%	x	x	-13%	x
CN1[C@H]2CC(OC(=O)[C@H](CO)c3ccccc3)C[C@H]1[C@H]1O[C@H]12 (stereo not given in full)	8%	x	x	6%	x
COC(=O)C1=C(C(=O)OC)[C@@H]2Nc3ccccc3[C@@]23C[C@@H](C(=O)OC)N(S(=O)(=O)c2ccc(Br)cc2)C3=N1	5%[17.5 µM]	6	x	13%[17.4 µM]	x
SMILES	GLA spleen mod	GLA inh pH 4.5	GAA inhib	GAA spleen mod	GAA glycogen mod
Cc1ccccc1S(=O)(=O)NNC(=O)C(=O)NNc1ccccn1	-2%	-2	-2%	4%	3.5µM*
Cc1ccc(O)c(NC(=O)c2cccc(NC(=O)c3ccco3)c2)c1	5%	6	-6%	1%	13µM*
Cc1ccc(Nc2c(-c3ccc(N(C)C)cc3)nc3ncccn23)cc1	2%	0	-4%[15.4 µM]	8%	-23%
COc1cc(/C=N/Nc2nc3ccccc3[nH]2)ccc1O	7%	6	3%	-19%	22µM*
CCOC(=O)C1CCCN(c2nc3ccccc3nc2C(C#N)C(=O)OCC)C1 (stereo not given)	-8%	1	0%	-3%	-2%
C=CCOC(=O)Nc1c(C(=O)OC)[nH]c2ccccc12	-5%	6	-3%	-12%	-1%
CC#CC(=O)Nc1cc2c(Nc3ccc(F)c(Cl)c3)ncnc2cn1	10%	x	x	-3%	x
COc1cc(/C=N/Nc2nc3ccccc3[nH]2)cc(OC)c1O	-3%	-3	5%	-5%	20µM*
Nc1cccc2c(=O)[nH]ccc12	15%	x	x	2%	x
COc1cc(/C=N/NC(=O)C(=O)/C=C2\NC(C)(C)Cc3ccccc32)ccc1O	-11%	-29	x	12%	35µM*
C(=N\Nc1nc2ccccc2[nH]1)/c1cccs1	16%	-4	-3%	7%	u
O=C(NC1CCCC1)C(c1ccncc1)N(Cc1cccs1)C(=O)c1csnn1 (stereo not given)	-6%	-4	-10%	5%	20µM*
COc1ccc(-c2nc3ccccn3c2NCc2ccc3c(c2)OCO3)cc1	1%	-1	-2%	-12%	8.8µM*
CCCCCCC#Cc1cc(OC)c(OC)cc1C(N1CC(C)c2ccccc21)N1CC(C)c2ccccc21 (stereo not given)	-8%[17.5 µM]	x	x	2%[17.4 µM]	x
